{"source": "PubChem BioAssay", "key": {"[1]": {"test_system": "Wnt5a (protein binding on small-molecule microarray)", "assay": "small molecules binding Wnt5a protein – biophysical, small-molecule microarray, 635/667 nm fluorescence, primary screen (AID 1142);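 note: fluorescence read at 667 nm with signal to noise per printed feature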", "conditions": "635 nm fluorescence, higher = more signal"}, "[2]": {"assay": "ATP-based viability of Huh7 replicon cells – cell-based, CellTiter-Glo luminescence, basal, 48 h, cytotoxicity control for HCV replication inhibitor project, primary screen (AID 1143);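 note: Huh7 hepatoma cells carrying a hepatitis C replication reporter with no stimulus; test concentration not given here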", "conditions": "higher = more signal, called active from +8 up or from −8 down"}, "[3]": {"assay": "Pseudomonas biofilm growth suppression – PAO1 strain, BacTiter-Glo luminescence, LB-PBS, primary screen (AID 1144)", "conditions": "P. aeruginosa PAO1 biofilm, 12 h, higher = more signal"}, "[4]": {"assay": "basal CRE-LacZ reporter activity in PC12 – cell-based, unstimulated, primary screen (AID 1145)", "conditions": "no forskolin, luminescence, 4.5 h, higher = more signal, called active from +8 up or from −8 down"}, "[5]": {"assay": "forskolin-driven CRE-LacZ activity in PC12 – cell-based, CRE-LacZ reporter, forskolin-stimulated, primary screen (AID 1146);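 note: beta-galactosidase reporter signal reflecting CREB driven transcription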", "conditions": "luminescence, 4.5 h, higher = more signal, called active from +8 up or from −8 down"}, "[6]": {"target": "Streptavidin (Streptomyces avidinii) (UniProt P22629)", "sequence (P22629 whole entry, looked up)": "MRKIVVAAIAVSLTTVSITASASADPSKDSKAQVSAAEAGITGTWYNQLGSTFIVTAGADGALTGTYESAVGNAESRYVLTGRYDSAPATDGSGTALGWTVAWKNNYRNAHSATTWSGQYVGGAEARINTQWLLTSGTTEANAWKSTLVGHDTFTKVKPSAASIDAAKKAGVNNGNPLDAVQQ", "assay": "compounds binding control protein streptavidin – biophysical, small-molecule microarray, 635/667 nm fluorescence, artefact control for SMM compound annotation, primary screen (AID 1147);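 note: signal reflects streptavidin binding to arrayed compounds as a control protein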", "conditions": "higher = more signal"}, "[7]": {"assay": "probe aInhba binding on compound microarray – biochemical, small-molecule microarray, 635/667 nm fluorescence, primary screen (AID 1148);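 note: score merges 667nm spot fluorescence with signal-to-noise for antibody binding to printed compounds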", "conditions": "higher = more signal"}, "[8]": {"target": "Torsin-1A (Homo sapiens) (UniProt O14656)", "sequence (O14656 whole entry, looked up)": "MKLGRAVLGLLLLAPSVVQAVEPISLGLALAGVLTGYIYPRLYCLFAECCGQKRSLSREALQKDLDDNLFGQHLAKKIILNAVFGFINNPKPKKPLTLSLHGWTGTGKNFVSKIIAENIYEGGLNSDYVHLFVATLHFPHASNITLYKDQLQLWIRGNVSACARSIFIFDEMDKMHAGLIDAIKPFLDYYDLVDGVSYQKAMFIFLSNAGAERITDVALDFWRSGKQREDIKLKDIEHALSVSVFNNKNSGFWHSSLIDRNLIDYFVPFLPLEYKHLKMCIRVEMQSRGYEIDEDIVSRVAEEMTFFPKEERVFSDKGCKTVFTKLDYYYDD", "assay": "TOR1A wild-type binding on microarray – cell lysate, small-molecule microarray, lysate, 635/667 nm, primary screen (AID 1149)", "conditions": "COS7 hTOR1A-WT lysate, 635 nm fluorescence, higher = more signal"}, "[9]": {"target": "Torsin-1A (Homo sapiens) (UniProt O14656)", "assay": "torsin A mutant lysate binding on microarrays – cell lysate, small-molecule microarray, COS7 lysate, 635/667 nm fluorescence, primary screen (AID 1150);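 note: score pools 667 nm emission and signal to noise measuring lysate protein binding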", "conditions": "COS7 hTOR1A mutant lysate, 635 nm fluorescence, higher = more signal"}, "[10]": {"test_system": "Sonic hedgehog protein (Shh)", "assay": "Sonic hedgehog microarray binding compounds – biochemical, small-molecule microarray, 635/667 nm fluorescence, primary screen (AID 1151);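 note: Shh protein binding to compounds spotted on small-molecule microarray slides; score combines spot fluorescence intensity with signal-to-noise across triplicate slides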", "conditions": "635 nm fluorescence, higher = more signal"}, "[11]": {"assay": "optical density shifts of acrAB sulA E. coli – strain DRC41, OD650, 48 h, E. coli filamentation inducer project, primary screen (AID 1152);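 note: E. coli MC1000 strain DRC41 lacking acrAB efflux pump and sulA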", "conditions": "higher = more signal, called active from +8 up or from −8 down"}, "[12]": {"assay": "probe aLefty1 binding on compound microarray – biochemical, small-molecule microarray, 635/667 nm fluorescence, primary screen (AID 1153);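 note: score merges spot fluorescence with signal-to-noise ratio from the scanned slide images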", "conditions": "higher = more signal"}, "[13]": {"assay": "plasmodial surface anion channel blockers, osmotic lysis – cell-based, P. falciparum Indochina, OD700, 1 h, primary screen (AID 1154)", "conditions": "P. falciparum Indochina infected RBC osmotic lysis, higher = more signal, called active from +8 up or from −8 down"}, "[14]": {"assay": "plasmodial surface anion channel blockers, osmotic lysis – cell-based, P. falciparum Indochina, OD700, 2 h, primary screen (AID 1155);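 note: lysis reports solute entry through the parasite surface anion channel PSAC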", "conditions": "P. falciparum Indochina infected erythrocytes, higher = more signal, called active from +8 up or from −8 down"}, "[15]": {"assay": "changes in parasitized red cell lysis, either direction – P. falciparum Indochina, OD700, 3 h, PSAC antagonist project, primary screen (AID 1156)", "conditions": "P. falciparum-infected erythrocytes, osmotic lysis, higher = more signal, called active from +8 up or from −8 down"}, "[16]": {"assay": "plasmodial surface anion channel blockers, osmotic lysis – cell-based, P. falciparum Indochina, OD700, 18 h, primary screen (AID 1157)", "conditions": "P. falciparum Indochina infected erythrocytes, osmotic lysis OD700, 18 h; higher = more signal, called active from +8 up or from −8 down"}, "[17]": {"assay": "S6 kinase pathway phospho-S6 level changes – cell-based, A549, cytoblot, luminescence, serum-stimulated, primary screen (AID 1158);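 note: serum-stimulated A549 lung adenocarcinoma cells; signal is phosphorylated S6 detected by cytoblot immunostaining with HRP secondary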", "conditions": "5 h, higher = more signal"}, "[18]": {"target": "NADPH oxidase 2 (Homo sapiens) (UniProt P04839)", "sequence (P04839 whole entry, looked up)": "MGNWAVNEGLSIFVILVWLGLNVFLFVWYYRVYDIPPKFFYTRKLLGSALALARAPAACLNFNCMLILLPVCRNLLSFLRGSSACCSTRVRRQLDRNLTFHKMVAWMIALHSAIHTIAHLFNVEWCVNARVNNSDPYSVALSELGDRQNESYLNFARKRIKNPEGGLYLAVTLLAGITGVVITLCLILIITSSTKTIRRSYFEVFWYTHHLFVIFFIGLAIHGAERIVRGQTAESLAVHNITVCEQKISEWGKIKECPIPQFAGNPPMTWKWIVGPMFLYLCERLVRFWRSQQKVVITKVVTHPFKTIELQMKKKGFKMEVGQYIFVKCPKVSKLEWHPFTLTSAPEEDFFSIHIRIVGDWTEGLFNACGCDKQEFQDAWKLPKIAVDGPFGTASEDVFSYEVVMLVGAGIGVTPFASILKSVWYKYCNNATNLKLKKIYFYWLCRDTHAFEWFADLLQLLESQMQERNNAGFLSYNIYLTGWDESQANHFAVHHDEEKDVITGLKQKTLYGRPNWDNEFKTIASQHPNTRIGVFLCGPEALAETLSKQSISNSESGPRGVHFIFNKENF", "assay": "compounds shifting NOX2 Amplex Red fluorescence – cell-based, HEK293-NOX2, PMA-stimulated, NOX inhibitor project, primary screen (AID 1159); note: test concentration not given here", "conditions": "45 min, higher = more signal, called active from +8 up or from −8 down"}, "[19]": {"target": "NADPH oxidase 4 (Homo sapiens) (UniProt Q9NPH5)", "sequence (Q9NPH5 whole entry, looked up)": "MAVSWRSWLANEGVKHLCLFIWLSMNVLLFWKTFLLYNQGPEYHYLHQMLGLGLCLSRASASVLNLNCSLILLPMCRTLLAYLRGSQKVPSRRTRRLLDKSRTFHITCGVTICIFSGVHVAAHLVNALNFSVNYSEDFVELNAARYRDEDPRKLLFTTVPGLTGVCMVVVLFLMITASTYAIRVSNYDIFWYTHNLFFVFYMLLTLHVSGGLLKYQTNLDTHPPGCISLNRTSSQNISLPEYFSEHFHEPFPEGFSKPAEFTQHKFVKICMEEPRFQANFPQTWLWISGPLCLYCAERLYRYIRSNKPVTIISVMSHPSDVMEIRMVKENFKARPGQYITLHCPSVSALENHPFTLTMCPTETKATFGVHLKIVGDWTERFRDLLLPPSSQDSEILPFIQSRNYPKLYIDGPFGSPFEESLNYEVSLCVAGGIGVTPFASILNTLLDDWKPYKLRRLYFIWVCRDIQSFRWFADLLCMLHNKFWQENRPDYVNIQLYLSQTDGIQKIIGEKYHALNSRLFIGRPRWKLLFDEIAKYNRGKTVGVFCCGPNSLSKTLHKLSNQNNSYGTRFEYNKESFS", "assay": "compounds shifting NOX4 Amplex Red fluorescence – cell-based, HEK293-NOX4, tetracycline-induced, NOX inhibitor project, primary screen (AID 1160)", "conditions": "HEK293-NOX4, Amplex Red H2O2 fluorescence, 45 min; higher = more signal, called active from +8 up or from −8 down"}, "[20]": {"target": "NADPH oxidase 5 (Homo sapiens) (UniProt Q96PH1)", "sequence (Q96PH1 whole entry, looked up)": "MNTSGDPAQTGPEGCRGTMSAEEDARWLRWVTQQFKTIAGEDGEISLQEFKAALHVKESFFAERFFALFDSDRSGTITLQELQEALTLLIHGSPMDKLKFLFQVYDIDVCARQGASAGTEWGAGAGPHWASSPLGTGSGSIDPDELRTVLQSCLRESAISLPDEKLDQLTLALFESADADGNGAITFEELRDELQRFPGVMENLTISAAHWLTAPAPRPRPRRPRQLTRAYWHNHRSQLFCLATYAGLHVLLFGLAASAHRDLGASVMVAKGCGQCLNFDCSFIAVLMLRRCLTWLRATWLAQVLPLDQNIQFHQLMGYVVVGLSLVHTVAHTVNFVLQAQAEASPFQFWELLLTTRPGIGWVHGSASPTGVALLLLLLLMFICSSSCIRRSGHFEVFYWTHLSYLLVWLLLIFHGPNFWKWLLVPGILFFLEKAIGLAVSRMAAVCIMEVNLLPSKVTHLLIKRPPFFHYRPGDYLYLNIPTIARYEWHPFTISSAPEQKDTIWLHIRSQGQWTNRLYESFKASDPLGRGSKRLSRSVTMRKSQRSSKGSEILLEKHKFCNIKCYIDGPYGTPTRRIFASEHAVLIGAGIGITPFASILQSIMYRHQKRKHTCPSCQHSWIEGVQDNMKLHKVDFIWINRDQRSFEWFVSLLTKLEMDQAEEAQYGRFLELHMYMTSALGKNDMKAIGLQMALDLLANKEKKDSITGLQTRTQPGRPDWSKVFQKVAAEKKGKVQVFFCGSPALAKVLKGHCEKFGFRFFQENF", "assay": "compounds shifting NOX5 Amplex Red fluorescence – cell-based, HEK293-NOX5, NOX inhibitor project, primary screen (AID 1161)", "conditions": "HEK293-NOX5, ionomycin, 45 min, higher = more signal"}}, "note": "Active and inactive are the calls of the source. Unless noted, the rule behind the calls is not given here."}
{"compound": "CN(C)CCCC[C@@H]1NC(=O)[C@@H]2C[C@H](C(=O)NCCCCCCN)[C@H](c3cccc(OCCO)c3)N2C1=O", "values": [{"measurement": "composite z-score", "setting": "[1]", "result": 0.017}, {"measurement": "z-score", "setting": "[2]", "result": "-0.96 (inactive)"}, {"measurement": "z-score", "setting": "[3]", "result": "0.168 (inactive)"}, {"measurement": "z-score", "setting": "[4]", "result": "0.139 (inactive)"}, {"measurement": "z-score", "setting": "[5]", "result": "-0.347 (inactive)"}, {"measurement": "composite z-score", "setting": "[6]", "result": 2.1}, {"measurement": "composite z-score", "setting": "[7]", "result": 0.831}, {"measurement": "composite z-score", "setting": "[8]", "result": 1.17}, {"measurement": "composite z-score", "setting": "[9]", "result": 1.99}, {"measurement": "composite z-score", "setting": "[10]", "result": 0.68}, {"measurement": "z-score", "setting": "[11]", "result": "-0.3 (inactive)"}, {"measurement": "composite z-score", "setting": "[12]", "result": 1.1}, {"measurement": "z-score", "setting": "[13]", "result": "3.07 (inactive)"}, {"measurement": "z-score", "setting": "[14]", "result": "0.198 (inactive)"}, {"measurement": "z-score", "setting": "[15]", "result": "1.87 (inactive)"}, {"measurement": "z-score", "setting": "[16]", "result": "0.105 (inactive)"}, {"measurement": "z-score", "setting": "[17]", "result": 0.292}, {"measurement": "z-score", "setting": "[18]", "result": "0.956 (inactive)"}, {"measurement": "z-score", "setting": "[19]", "result": "1.14 (inactive)"}, {"measurement": "z-score", "setting": "[20]", "result": 0.941}]}
{"compound": "COCCOC(=O)N1C(=O)[C@@]2(c3cc(C#CCCO)ccc31)[C@H](C(N)=O)[C@H]1C(=O)O[C@H](c3ccccc3)[C@H](c3ccccc3)N1[C@@H]2c1ccc(O)cc1", "values": [{"measurement": "composite z-score", "setting": "[1]", "result": 0.186}, {"measurement": "z-score", "setting": "[2]", "result": "0.505 (inactive)"}, {"measurement": "z-score", "setting": "[3]", "result": "0.676 (inactive)"}, {"measurement": "z-score", "setting": "[4]", "result": "-0.602 (inactive)"}, {"measurement": "z-score", "setting": "[5]", "result": "-0.702 (inactive)"}, {"measurement": "composite z-score", "setting": "[6]", "result": -0.36}, {"measurement": "composite z-score", "setting": "[7]", "result": -0.163}, {"measurement": "composite z-score", "setting": "[8]", "result": -0.192}, {"measurement": "composite z-score", "setting": "[9]", "result": -0.176}, {"measurement": "composite z-score", "setting": "[10]", "result": -0.412}, {"measurement": "z-score", "setting": "[11]", "result": "-0.903 (inactive)"}, {"measurement": "composite z-score", "setting": "[12]", "result": -0.15}, {"measurement": "z-score", "setting": "[13]", "result": "2.44 (inactive)"}, {"measurement": "z-score", "setting": "[14]", "result": "0.213 (inactive)"}, {"measurement": "z-score", "setting": "[15]", "result": "-0.458 (inactive)"}, {"measurement": "z-score", "setting": "[16]", "result": "-0.0317 (inactive)"}, {"measurement": "z-score", "setting": "[17]", "result": -0.237}, {"measurement": "z-score", "setting": "[18]", "result": "0.463 (inactive)"}, {"measurement": "z-score", "setting": "[19]", "result": "0.561 (inactive)"}, {"measurement": "z-score", "setting": "[20]", "result": 0.728}]}
{"compound": "COC(=O)[C@@]1(CCC(=O)OC(C)(C)C)N=C(c2ccc(OCCCO)cc2)O[C@H]1c1ccccc1N=[N+]=[N-]", "values": [{"measurement": "composite z-score", "setting": "[1]", "result": 0.174}, {"measurement": "z-score", "setting": "[2]", "result": "-4.35 (inactive)"}, {"measurement": "z-score", "setting": "[3]", "result": "-0.656 (inactive)"}, {"measurement": "z-score", "setting": "[4]", "result": "2.68 (inactive)"}, {"measurement": "z-score", "setting": "[5]", "result": "-1.21 (inactive)"}, {"measurement": "composite z-score", "setting": "[6]", "result": -0.0572}, {"measurement": "composite z-score", "setting": "[7]", "result": -0.101}, {"measurement": "composite z-score", "setting": "[8]", "result": -0.184}, {"measurement": "composite z-score", "setting": "[9]", "result": -0.143}, {"measurement": "composite z-score", "setting": "[10]", "result": 0.696}, {"measurement": "z-score", "setting": "[11]", "result": "-0.871 (inactive)"}, {"measurement": "composite z-score", "setting": "[12]", "result": -0.39}, {"measurement": "z-score", "setting": "[13]", "result": "28.2 (active)"}, {"measurement": "z-score", "setting": "[14]", "result": "25.2 (active)"}, {"measurement": "z-score", "setting": "[15]", "result": "1.67 (inactive)"}, {"measurement": "z-score", "setting": "[16]", "result": "5.1 (inactive)"}, {"measurement": "z-score", "setting": "[17]", "result": -0.117}, {"measurement": "z-score", "setting": "[18]", "result": "-2.9 (inactive)"}, {"measurement": "z-score", "setting": "[19]", "result": "0.248 (inactive)"}, {"measurement": "z-score", "setting": "[20]", "result": -2.56}]}
{"compound": "O=C(CS)NCCCCCCNC(=O)[C@@H]1C[C@@H]2C(=O)N[C@@H](Cc3ccccc3)C(=O)N2[C@@H]1c1cccc(OCCO)c1", "values": [{"measurement": "composite z-score", "setting": "[1]", "result": 0.879}, {"measurement": "z-score", "setting": "[2]", "result": "0.0037 (inactive)"}, {"measurement": "z-score", "setting": "[3]", "result": "-0.614 (inactive)"}, {"measurement": "z-score", "setting": "[4]", "result": "-0.134 (inactive)"}, {"measurement": "z-score", "setting": "[5]", "result": "-0.112 (inactive)"}, {"measurement": "composite z-score", "setting": "[6]", "result": 0.253}, {"measurement": "composite z-score", "setting": "[7]", "result": -0.163}, {"measurement": "composite z-score", "setting": "[8]", "result": 1.1}, {"measurement": "composite z-score", "setting": "[9]", "result": 1.48}, {"measurement": "composite z-score", "setting": "[10]", "result": 1.49}, {"measurement": "z-score", "setting": "[11]", "result": "-0.92 (inactive)"}, {"measurement": "composite z-score", "setting": "[12]", "result": -0.073}, {"measurement": "z-score", "setting": "[13]", "result": "4.39 (inactive)"}, {"measurement": "z-score", "setting": "[14]", "result": "0.198 (inactive)"}, {"measurement": "z-score", "setting": "[15]", "result": "0.839 (inactive)"}, {"measurement": "z-score", "setting": "[16]", "result": "0.0799 (inactive)"}, {"measurement": "z-score", "setting": "[17]", "result": -0.775}, {"measurement": "z-score", "setting": "[18]", "result": "1.75 (inactive)"}, {"measurement": "z-score", "setting": "[19]", "result": "0.728 (inactive)"}, {"measurement": "z-score", "setting": "[20]", "result": -0.131}]}
